# About 2,200 (0.71%) of roughly 310,000 compounds showed an effect of 50% or more. The effect is printed as a negative number. Many of the other results were omitted from the sample, so strong results are more common in it than they were.
# Biological target: human ether-à-go-go-related gene (hERG) potassium channel (human, UniProt Q12809)
# Assay: primary screen, population patch clamp on CHO cells stably expressing hERG; higher = less effect of the substance
# Chain of human ether-à-go-go-related gene (hERG) potassium channel (Q12809 whole entry, looked up): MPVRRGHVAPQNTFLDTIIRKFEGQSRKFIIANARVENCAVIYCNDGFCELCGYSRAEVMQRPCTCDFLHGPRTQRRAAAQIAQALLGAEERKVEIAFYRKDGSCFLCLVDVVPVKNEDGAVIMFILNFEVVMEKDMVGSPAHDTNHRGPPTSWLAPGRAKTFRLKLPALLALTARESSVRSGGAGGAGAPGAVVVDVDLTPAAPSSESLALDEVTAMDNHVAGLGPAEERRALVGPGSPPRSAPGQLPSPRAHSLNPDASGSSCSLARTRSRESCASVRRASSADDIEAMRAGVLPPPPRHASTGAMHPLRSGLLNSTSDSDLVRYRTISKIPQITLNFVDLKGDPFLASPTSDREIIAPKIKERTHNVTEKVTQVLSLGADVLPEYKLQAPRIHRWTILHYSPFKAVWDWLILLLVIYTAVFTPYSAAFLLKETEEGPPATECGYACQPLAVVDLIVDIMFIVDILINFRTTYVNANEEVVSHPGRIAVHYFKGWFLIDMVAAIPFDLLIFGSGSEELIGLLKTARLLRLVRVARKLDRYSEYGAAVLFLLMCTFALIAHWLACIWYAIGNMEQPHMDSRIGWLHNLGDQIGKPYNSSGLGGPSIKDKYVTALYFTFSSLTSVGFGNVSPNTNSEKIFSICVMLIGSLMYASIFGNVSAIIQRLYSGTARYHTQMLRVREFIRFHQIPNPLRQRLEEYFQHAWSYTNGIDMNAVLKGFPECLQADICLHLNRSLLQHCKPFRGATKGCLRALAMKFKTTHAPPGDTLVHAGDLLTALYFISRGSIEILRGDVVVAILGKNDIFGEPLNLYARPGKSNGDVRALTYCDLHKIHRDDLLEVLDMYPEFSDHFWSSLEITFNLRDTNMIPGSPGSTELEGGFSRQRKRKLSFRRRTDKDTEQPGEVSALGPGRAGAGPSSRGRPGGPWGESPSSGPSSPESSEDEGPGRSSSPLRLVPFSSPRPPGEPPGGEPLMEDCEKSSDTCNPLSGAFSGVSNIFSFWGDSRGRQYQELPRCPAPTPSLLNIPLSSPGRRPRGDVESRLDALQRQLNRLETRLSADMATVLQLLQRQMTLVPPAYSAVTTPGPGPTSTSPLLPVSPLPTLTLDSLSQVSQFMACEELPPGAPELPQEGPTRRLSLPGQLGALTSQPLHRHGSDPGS
row,Structure (SMILES),"hERG current change (%, negative = inhibition) at 1uM [%]"
1,CCN(Cc1ccccc1)CC(O)COC(c1ccc(OC)cc1)c1ccc(OC)cc1 (stereo not shown),-32.9
2,CCOc1ccc(-c2cc(C(=O)O)c3ccccc3n2)cc1,7.66
3,CC1CN(C(=O)C(Sc2ccccc2)c2ccccc2)CC(C)O1 (stereo not shown),5.46
4,O=C(NCCN1CCN(c2ccccc2)CC1)c1cccn2c(=O)c3ccccc3nc12,-10.8
5,Cc1cc(C(=O)NC2CC(C)(C)Cc3c2cnn3-c2ccc(F)cc2)nn1C (stereo not shown),5.91
6,CC(=O)N1CC(C)Sc2ccc(S(=O)(=O)NCc3ccc(Cl)cc3)cc21 (stereo not shown),1.91
7,O=[N+]([O-])c1ccccc1S(=O)(=O)N(CC(O)CN1CCCCC1)c1ccccc1 (stereo not shown),2.79
8,COc1ccc2c(c1OC)CN(C)CCc1cc3c(cc1C(O)C2)OCO3 (stereo not shown),-0.22
9,O=C(Nc1ccc(Cl)cc1)N(CCCN1CCOCC1)Cc1cccs1,-55
10,CCOC(=O)c1cnc(-n2nc(C)cc2C)nc1NNc1nc(-c2ccccc2)cc(-c2ccccc2)n1,-1.53
11,CCn1nc(C(=O)NNC(=O)c2ccccc2OCc2c(C)noc2C)c2ccccc2c1=O,9.55
12,C/C(=N\NC(=O)c1cc(C)[nH]n1)c1ccc(-c2ccccc2)cc1,13.7
13,COc1ccccc1OCCNC(=O)/C=C/c1ccc([N+](=O)[O-])cc1,-9.26
14,COc1ccc(C(=O)C2CCN(C(=O)c3ccc(C)cc3)CC2)cc1,-47.7
15,COc1ccc(OCC(=O)Nc2ccc3c(c2)OCO3)cc1,11.7
16,N#Cc1c(N)n(CCOC(=O)c2cccc([N+](=O)[O-])c2)c2nc3ccccc3nc12,13.1
17,Cc1nc(CCl)cc(=O)[nH]1,4.26
18,CC(Nc1nc(N2CCOCC2)nc2ccccc12)c1ccccc1 (stereo not shown),-52.7
19,CCN1CCN(C(=O)/C=C/c2ccc(F)cc2)CC1,-13.1
20,O=C(c1ccc2c(c1)OCO2)C1CCCN(Cc2ccc(OC(F)F)cc2)C1 (stereo not shown),-53
21,CC(C)c1ccc(OCC(O)CN2CCN(c3ccccn3)CC2)cc1.Cl (stereo not shown),-27.7
22,CS(=O)(=O)N1CCN(c2ccccc2NC(=O)c2cc(Br)ccc2Cl)CC1,-1.64
23,CCc1ccc2oc(=O)cc(CN3CCN(Cc4ccccc4)CC3)c2c1,-17.6
24,CC1CCC(C(C)C)C(OC(=O)COC(=O)c2ccccc2N)C1 (stereo not shown),4.58
25,O=C(CN1CCN(C(=O)C2CCC2)CC1)Nc1ccc(F)cc1,-27.3
26,CCn1cc(CN(C)C(=O)/C=C/c2ccc([N+](=O)[O-])cc2)c(C)n1,-35.3
27,COc1ccc(-c2oc3cccnc3c2C#CC2(O)CCCCC2)cc1,6.61
28,Cc1csc2ncnc(NC3CCN(Cc4ccccc4)CC3)c12,-35.4

row,Structure (SMILES),"hERG current change (%, negative = inhibition) at 1uM [%]"
1,BrCC1C[n+]2c(SCc3ccccc3)nc3sc4c(c3c2O1)CCCC4.[Br-] (stereo not shown),10.3
2,COc1ccccc1C(=O)Nc1ccnn1C1CCN(C(=O)C(C)(C)C)CC1,-6.95
3,CCOC(=O)N1CCN(Cc2nc(N)nc(Nc3ccc(OC)cc3)n2)CC1,-9.74
4,COCCCn1c(=NC(C)=O)c(C#N)cc2c(=O)n3cccc(C)c3nc21,-7.03
5,CCOC(=O)CSc1nc2ccccc2c(=O)n1CC,-1.18
6,COc1ccc(S(=O)(=O)N2CCOCC2)cc1NC(=O)c1cccc(Cl)c1,6.86
7,Cc1ccc(CSc2ccc3nnc(-c4ccccn4)n3n2)cc1,-36.5
8,CCc1ccccc1N(CC(=O)NC1CCCCC1)C(=O)CCC(=O)Nc1ccccn1,12.3
9,O=C(OCCNC(=O)c1ccc2ccccc2n1)c1ccc(F)cc1,4.77
10,CN1CCN(c2nc(-c3ccc(Cl)cc3Cl)nc3ccccc23)CC1,-58.1
11,CCCCN(CC)CCCNC(=O)c1cn(C)c2ccc(S(=O)(=O)N(C)C3CCCCC3)cc2c1=O,-66.6
12,O=C1N(Cc2cccnc2)C[C@@H]2C[C@@H](c3cccc(OC4CCCC4)c3)N3CCC[C@@]123,-53.3
13,Cc1c(O)ccc(NS(=O)(=O)c2ccccc2)c1C,13
14,CCCCN(C)CCNC(=O)CN1C(=O)CSc2ccc(S(=O)(=O)N3CCCCC3)cc21,-6.21
15,Cc1ccc(C(=O)NCCCN2CCN(CCCNC(=O)c3ccc(C)cc3)CC2)cc1,-36.5
16,Cc1[nH]nc2c1C(c1ccccc1F)CC(=O)N2 (stereo not shown),-1.84
17,Cc1cccc(N2CCN(C(=O)CSCc3c(C)noc3C)CC2)c1C,6.62
18,OCCNc1c2ccccc2nc2ccccc12,-3.35
19,CC1CCC(C(C)C)C(OC(=O)COC(=O)c2cccn2C)C1 (stereo not shown),17.6
20,CCC(=O)Nc1nnc(-c2ccco2)o1,2.56
21,Cc1ccc(Nc2nc(Cl)nc(NC(C)(C)C)n2)cc1,11.9
22,Cc1c(C(=O)N2CCC(Cc3ccccc3)CC2)sc2ncnc(N3CCC(C)CC3)c12,9.72
23,Cc1ccc(N2C(=O)C3C4CC(=O)C(c5ccccc54)C3C2=O)cc1 (stereo not shown),4.46
24,C=CCNc1cccc(Br)c1,12.5
25,COc1ccc(N(C(=O)c2ccc(F)cc2)C2=CC3CCC(C2)N3C)cc1.Cl (stereo not shown),-50.3
26,Cc1cc(C)c2c(CN3CCN(Cc4ccc5c(c4)OCO5)CC3)cc(=O)oc2c1,-50.3
27,O=C1OCCC1Sc1nc2ccccc2c(=O)n1Cc1ccccc1 (stereo not shown),-64.6

# Source: publication PMC4336329 (PLoS ONE, 2015)
